According to PubChem BioAssay (NCI):
About 83,000 compounds went through this panel and 20% of them were active in at least one assay; those are over-represented in the sample as a whole.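 48-hour exposure, single concentration, 96-well plates; percent growth endpoint where 0 means no net growth. Active: below 10.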 Unmarked numbers belong to inactive results. Calls of active or inactive are those of the source.

Key:
Assay in all cases: NCI-60 one-dose screen, 48 h (100 = growth as untreated, 0 = no growth, -100 = all killed)
Conditions in all cases: 10 µM unless noted
NCI-H23 lung = tested on: NCI-H23 lung
NCI-H226 lung = tested on: NCI-H226 lung
NCI-H322M lung = tested on: NCI-H322M lung
HOP-62 NSCLC = tested on: HOP-62 NSCLC
NCI-H460 lung = tested on: NCI-H460 lung
HOP-92 NSCLC = tested on: HOP-92 NSCLC
NCI-H522 lung = tested on: NCI-H522 lung
A549/ATCC NSCLC = tested on: A549/ATCC NSCLC
786-0 renal = tested on: 786-0 renal
COLO 205 colon = tested on: COLO 205 colon
DU-145 prostate = tested on: DU-145 prostate
K-562 leukemia = tested on: K-562 leukemia
MALME-3M melanoma = tested on: MALME-3M melanoma
MDA-MB-231 breast = tested on: MDA-MB-231 breast
RXF 393 renal = tested on: RXF 393 renal
SF-268 CNS = tested on: SF-268 CNS
SF-295 CNS = tested on: SF-295 CNS
SF-539 CNS = tested on: SF-539 CNS
UACC-257 melanoma = tested on: UACC-257 melanoma
M14 melanoma = tested on: M14 melanoma

Row | SMILES | growth (NCI-H23 lung) | growth (NCI-H226 lung) | growth (NCI-H322M lung) | growth (HOP-62 NSCLC) | growth (NCI-H460 lung) | growth (HOP-92 NSCLC) | growth (NCI-H522 lung) | growth (A549/ATCC NSCLC) | growth (786-0 renal) | growth (COLO 205 colon) | growth (DU-145 prostate) | growth (K-562 leukemia) | growth (MALME-3M melanoma) | growth (MDA-MB-231 breast) | growth (RXF 393 renal) | growth (SF-268 CNS) | growth (SF-295 CNS) | growth (SF-539 CNS) | growth (UACC-257 melanoma) | growth (M14 melanoma)
1 | CC(=O)/C(C)=N\OC(=O)Nc1ccccc1 | 93.8% | 104% | 101% | 94.8% | 107% | 92.9% | 98.3% | 103% | 100% | 96.4% | 104% | 98.4% | 104% | 99.3% | 125% | 101% | 101% | 95.3% | 98.7% | 101%
2 | O=C(Nc1cccc(Cl)c1)c1ccc(Cl)cc1Cl | 99.4% | 94.7% | 103% | 92.3% | 95.1% | 95.7% | 78.1% | 81.1% | 88.4% | 101% | 99.3% | 90.9% | 96.6% | 97.9% | 110% | 96.2% | 94.6% | 103% | 99.7% | 93.7%
3 | CC12CCC3c4ccc(O)cc4CCC3C1CCC2=O (stereo not given) | 104% | 97% | 113% | 98.1% | 105% | 104% | 70% | 92.3% | 94.5% | 103% | 112% | 93.9% | 113% | 83.5% | 103% | 99% | 112% | 96.6% | 93.8% | 102%
4 | COC(=O)Cc1cc(COC(C)=O)ccc1C | 104% | 107% | 110% | 110% | 109% | 79% | 99.2% | 99.1% | 100% | 120% | 116% | 108% | 110% | 125% | 107% | 113% | 121% | 111% | 108% | 106%
5 | CCC12OC(COc3ccccc3)CN1CCN2c1ccccc1 (stereo not given) | 98.2% [100 µM] | 93.8% [100 µM] | 93.3% [100 µM] | 98.9% [100 µM] | 106% [100 µM] | 96.9% [100 µM] | 87.6% [100 µM] | 94.1% [100 µM] | 96.6% [100 µM] | 118% [100 µM] | 106% [100 µM] | 93.1% [100 µM] | 98.4% [100 µM] | 88.8% [100 µM] | 99.9% [100 µM] | 92.2% [100 µM] | 105% [100 µM] | 95.9% [100 µM] | 95.8% [100 µM] | 103% [100 µM]
6 | C=CCS(C)(=O)=O | 106% | 96.7% | 102% | 87.3% | 105% | 99.4% | 92.8% | 92.9% | 99.4% | 96.5% | 108% | 103% | 121% | 97.9% | 98% | 103% | 93.8% | 96.3% | 89.5% | 95.8%
7 | CCCC1OC(c2ccco2)OCC1CC (stereo not given) | 96.8% | 111% | 102% | 105% | 113% | 105% | 80.5% | 87.5% | 105% | 106% | 104% | 105% | 118% | 102% | 136% | 101% | 105% | 106% | 93.1% | 102%
8 | CCCCc1ccc2nc(NC(=O)OC)[nH]c2c1 | 14.1% | 63.4% | 50.2% | 24.2% | 2.11% (active) | 60.7% | -9.52% (active) | 18.4% | 16.5% | -45.8% (active) | -2.08% (active) | -20.4% (active) | 48.1% | 13% | 20.9% | 28.8% | -5.83% (active) | -51.1% (active) | 69% | 8.08% (active)
